# HCMV inh: qHTS Assay for inhibitors of the human cytomegalovirus (HCMV); HFF cells, HCMV-luciferase reporter, 72 h; active compounds read low; activity change, negative = inhibition, % at 57.5 µM; 410,000 tested, 4.5% active; AID 1259415, 2018; in the data active means activity change below about -60%; inconclusive means no clear call, values can overlap the other calls; inactive means above about -39%
#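 Inhibition of viral replication was scored as loss of reporter luminescence in HFFs infected with HCMV-luciferase (MOI 1 PFU/cell) for 72 h; compounds tested at 2 doses, normalized to buffer and Salinomycin controls.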
# MARV entry inh: qHTS for inhibitors of binding or entry into cells for Marburg Virus; Marburg virus pseudotyped entry inhibition, cell reporter; Potency, µM (series often up to 37.8 µM), inactives show top-dose activity change, negative = inhibition, actives largely listed as inhibitors; 300,000 tested, 1.8% active; calls by dose curve; tested in HEK293 cells; further: potency means the concentration at half of the fitted maximal effect
# VACV mCherry inh: qHTS for Stage-Specific Inhibitors of Vaccinia Orthopoxvirus: mCherry Reporter Primary qHTS; AID 720579, 2013; Potency, µM (series often up to 36.5 µM), without a hit: at the highest dose activity change, negative = inhibition, actives largely listed as inhibitors; Vaccinia virus mCherry reporter infection, fluorescence; 310,000 tested, 0.63% active; calls by dose curve; tested in A549 cells; further: potency means the concentration at half of the fitted maximal effect; nearly all actives have a fitted effect of over 35% in size
# FMDV inh: High Throughput Screening for Foot and Mouth Disease Virus Antivirals; FMDV antiviral cell-based qHTS; Potency, µM (doses to about 57.9 µM), for the others: at the top dose activity change, negative = inhibition, most hits filed as inhibitors; 410,000 tested, 1.2% active; AID 1159524, 2015; calls by dose curve; tested in HEK293T cells; further: read-out not given here; potency means the concentration at half of the fitted maximal effect; nearly all actives have a fitted effect of over 45% in size
# Vaccinia Venus: qHTS for Stage-Specific Inhibitors of Vaccinia Orthopoxvirus: Venus Reporter Primary qHTS | Potency, µM (titrated, usually from 36.5 µM), for the others: at the top dose activity change, negative = inhibition, actives largely listed as inhibitors | AID 720580, 2013 | 330,000 tested, 0.46% active | Vaccinia virus Venus reporter expression, fluorescence; calls by dose curve; tested in A549 cells; further: potency means the concentration at half of the fitted maximal effect; nearly all actives have a fitted effect of over 30% in size
# Lassa entry inh: qHTS for Inhibitors of binding or entry into cells for Lassa Virus. AID 540256, 2011. Lassa virus pseudotype entry inhibition, cell reporter. Potency, µM (series often up to 37.9 µM), inactives show top-dose activity change, negative = inhibition, hits mostly inhibitors. 300,000 tested, 1.2% active; calls by dose curve; tested in HEK293 cells; further: potency means the concentration at half of the fitted maximal effect; nearly all actives have a fitted effect of over 50% in size
# * = called active by the depositor; i = inactive; u = inconclusive; x = no result given; + = active, no number; [ ] = remark or other dose. In the library only some 6.5% were active in any assay of this set; here they are far more common. On the % scale 0 is the no-effect control and ±100 the full control effect.
SMILES,HCMV inh,MARV entry inh,VACV mCherry inh,FMDV inh,Vaccinia Venus,Lassa entry inh
O=C(Nc1cccc(-c2cn3c(n2)SCC3)c1)c1ccc2ccccc2n1,312.2,-18.0%[46.1 µM],-14.3%,16.5%,-5.6%,x
Cc1ccc(C)c(S(=O)(=O)N2CCCOC2CNC(=O)C(=O)NCc2cccs2)c1 (stereo not given),-3.5,-22.3%,-22.2%,-3.3%,-18.5%,-7.3%
Cc1cccc(C(=O)NC(=S)NNC(=O)c2ccccc2Cl)c1,-66.9*,u,-16.5%,-12.5%,-1.3%,u
O=C(Nc1ccc([N+](=O)[O-])cc1)Nc1cnccn1,-81.2*,x,x,-5.7%,x,x
COc1ccc(-c2cc(-c3ccccc3)c(C#N)c(SCC(=O)O)n2)cc1,u,-28.9%[46.1 µM],-30.1%,-12.5%,-4.2%,1.3%
OCc1ccccc1O,x,x,i,-10.7%,-6.3%,x
N#Cc1ccc(CN2CCN(C(=O)c3ccc(S(=O)(=O)N4CCCCCC4)cc3)CC2)cc1,-78.1*,x,x,14.1µM*,x,x
CCOC(=O)N1CCC(NC(=O)CS(=O)(=O)Cc2nc(-c3cccc(Cl)c3)oc2C)CC1,-60.4*,x,x,-26.2%,x,x
Cc1ccc(/C=N/NC(=O)c2c(-c3ccccc3)noc2C)c(O)c1,-110.0*,x,x,x,x,x
Cc1cc(N2CCOCC2)n2cc(-c3ccccc3)nc2n1,32.2,0.4%,i,-12.2%,-5.4%,0.4%
CC(C)[C@H](NC(=O)c1ccccc1)C(=O)Nc1cccc(S(=O)(=O)N2CCOCC2)c1,+,2.0%,i,8.0%,-5.6%,-20.1%
C[C@@H]1O[C@@H](O[C@@H]2C=C3CC[C@@H]4[C@@H](CC[C@]5(C)[C@H](c6ccc(=O)oc6)CC[C@@]45O)[C@@]3(C)CC2)[C@H](O)[C@H](O)[C@H]1O,x,x,10µM*,x,6.31µM*,x
COc1ccc(-c2ccc(CN3C(C(C)C)C(=O)N(Cc4cn(CCC5OCCO5)nn4)CCS3(=O)=O)cc2)cn1 (stereo not given),x,x,x,x,x,1.3%[46.1 µM]
Cc1ccc(CNC(=O)c2ccc(Cn3c(=O)c4ccccc4n(CC(=O)Nc4c(C)cc(C)cc4C)c3=O)cc2)cc1,-33.0,13.9%[46.1 µM],u,-23.5%,u,-5.3%[46.1 µM]
Cc1cnc(C)c(-c2ccc(O)c(CN3CCN(C=O)CC3)c2)n1,x,x,-9.7%,-11.4%,-4.7%,x
CCC(Sc1nnc(-c2ccc(C)c(Cl)c2)n1CC)C(=O)Nc1nccs1 (stereo not given),u,u,x,22.4µM*,x,u
O=C(CSc1ccccn1)N1CCN(c2cccc(Cl)c2)CC1,-73.4*,-5.2%,x,0.0%,x,6.7%
Cc1cc(C(=O)N/N=C/c2ccc([N+](=O)[O-])s2)c2ccccc2n1,-70.4*,u,10µM*,-16.5%,28.2µM*,u
CC(=O)Nc1ccc(CN(C)CC2CCCN(CCc3cccc(C(F)(F)F)c3)C2)cc1 (stereo not given),-30.1,10µM*,-27.1%,-29.1%,-23.8%,u
CC(C)(C)C(=O)c1c(N)[nH]c(C(=O)c2ccccc2)c1-c1ccccc1Br,-21.3,x,-2.0%,u,-4.7%,x
O=C(CSc1ccccn1)Nc1nonc1[N+](=O)[O-],53.6,x,x,31.6µM*,x,x
CCOc1ccc(-c2cc3nc(C4CCN(C(=O)OC(C)(C)C)CC4)c(C(=O)Nc4cccc(C(F)(F)F)c4)cn3n2)cc1,-35.6,-5.2%[46.1 µM],-8.0%,-16.4%,10.5%,-0.4%[46.1 µM]
CCOC(=O)c1c(-c2cccs2)csc1NC(=O)CN1CC(C)OC(C)C1 (stereo not given),-38.2,11.2µM*,-20.0%,u,-25.4%,u
COc1cccc(COc2cc3ccccc3nc2C)c1,-79.5*,u,x,u,x,u
COc1ccccc1NC(=O)Cn1c(=O)n(CCc2ccccc2)c(=O)c2c3c(sc21)CN(C(C)=O)CC3,-91.6*,u,-19.1%,u,-7.4%,x
SMILES,HCMV inh,MARV entry inh,VACV mCherry inh,FMDV inh,Vaccinia Venus,Lassa entry inh
COC(=O)Cc1ccc(NC(=O)c2ccc3c(c2)C(=O)N(Cc2cccnc2)C3=O)cc1,25.7,0.0%[46.1 µM],i,u,-20.8%,-2.0%[46.1 µM]
Nc1cc2c3c(cccc3c1)C(=O)N(CCN1CCCC1)C2=O,-95.6*,6.31µM*,u,0.0%,u,u
O=C1C(Cl)=C(NCc2cccnc2)C(=O)c2ccccc21,-28.0,u,u,u,28.2µM*,u
COc1ccc(NC(=O)CCS(=O)(=O)c2nc(-c3cccs3)cc(C(F)(F)F)n2)cc1,-100.8*,u,-9.6%[7.34 µM],u,-16.3%[7.34 µM],u
COc1ccc(-c2cc(C(F)(F)F)n3nc(-c4ccc(Cl)cc4)cc3n2)cc1OC,1.3,14.6%[46.1 µM],-13.3%,-9.8%,-2.4%,16.5%[46.1 µM]
O=C1C(Cl)=C(N2CCOCC2)C(=O)N1CCc1ccccc1,64.6,-7.5%,-19.3%,-15.9%,0.1%,-20.8%
Cc1cccc(CSC(Nc2ccc(F)cc2)=C(C#N)C#N)c1,-101.6*,2.91µM*,u,u,u,u
Cc1c(C(=O)O)oc2c1ccc1ccccc12,-8.9,0.1%[46.1 µM],i,-4.9%,-7.1%,-14.1%
COc1nc(NCCc2ccc(OC)c(OC)c2)nc(OC)n1,-98.9*,-1.6%[46.1 µM],x,-18.2%,-16.6%,2.5%
O=C(Nc1ccccc1)N[C@H]1CC[C@@]23CCCN2C(=O)CCC[C@H]3C1Cc1ccccc1 (stereo not given in full),-17.1,x,x,x,x,x
C=CCS(=O)(=O)c1nc2ccccc2s1,-97.2*,-30.8%,x,u,u,u
COC(=O)C1=C2CCCO[C@H]2[C@@H]2[C@@H](C)[C@H](OC)c3ccccc3[C@@H]12,x,1.6%[14.2 µM],x,x,x,x
COc1ccc2c(c1)OC(C)CN(CCNC(=O)c1cccc(N3CCNC3=O)c1)C2 (stereo not given),x,x,-16.1%,4.2%,-15.4%,x
O=C(NCCN1Cc2ccccc2OC(c2ccccc2F)C1)c1cncs1 (stereo not given),x,x,-17.3%,-4.4%,2.0%,x
C=C(C)COc1ccc(-c2n[nH]c(C)c2Oc2ccccc2OC)c(O)c1,-19.9,u,x,-26.7%,u,u
Nc1nonc1C(=O)N/N=C/c1ccc(-c2ccc(Cl)c(C(=O)O)c2)o1,-72.7*,u,2.1%,4.5%,3.0%,19.4%
Cc1cc(/C=C/c2ccc3cc(N(C)C)ccc3[n+]2C)c(C)n1-c1ccccc1,x,x,109.5%,14.1µM*,i,x
CCNC(=O)N1CCC(c2nc3ccccc3s2)CC1,-6.3,24.3%[46.1 µM],-8.8%,-7.5%,-19.1%,4.2%[46.1 µM]
CCCOc1ccc(CSc2nc3ccccc3[nH]2)cc1,-92.2*,u,u,-4.3%,u,24.0%[14.3 µM]
Cc1ccc(C)n1C1C(=O)N(Cc2ccc(C(F)(F)F)cc2)c2ccccc21 (stereo not given),30.4,x,x,x,x,x
CCOC(=O)C1=C(N)Oc2cc(O)ccc2C1c1cccc([N+](=O)[O-])c1 (stereo not given),-68.7*,u,-29.2%,20µM*,-25.6%,u

# Screens from PubChem.
